# What was measured:
# Assay in all cases: PBM binding z-score (relative to random genomic background probes); higher = stronger binding; sequences stand for … in GC…GCGATTGACAGCGTAGAATGAAGG
# [1] = system: FXR:RXRa (NR concentration 270 nM, RXRa partner concentration 90 nM)
# How it was run: (§1)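 Each nuclear receptor dimer, without ligand, was incubated for 1 h on custom Agilent 4×180K protein-binding microarrays. Binding was detected with antibodies against each partner (one per run), and scanned fluorescence was regression-normalized. The binding z-scores are referenced to random human genomic background probes.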
# [2] = system: LXRa:RXRa (NR concentration 270 nM, RXRa partner concentration 90 nM)
# How it was run: as §1
# [3] = system: LXRa homodimer (NR concentration 270 nM)
# How it was run: as §1
# [4] = system: LXRb:RXRa (NR concentration 270 nM, RXRa partner concentration 90 nM)
# How it was run: as §1
# [5] = system: LXRb homodimer (NR concentration 270 nM)
# How it was run: as §1
# [6] = system: PPARa:RXRa (NR concentration 270 nM, RXRa partner concentration 90 nM)
# How it was run: as §1
# [7] = system: PPARg:RXRa (NR concentration 180 nM, RXRa partner concentration 90 nM)
# How it was run: as §1
# [8] = system: PPARg:RXRa 270nM:90nM, anti-RXR (NR concentration 270 nM, RXRa partner concentration 90 nM)
# How it was run: as §1
# [9] = system: PPARg:RXRa 30nM:10nM, anti-RXR (NR concentration 30 nM, RXRa partner concentration 10 nM)
# How it was run: as §1
# [10] = system: PPARg:RXRa 90nM:30nM, anti-RXR (NR concentration 90 nM, RXRa partner concentration 30 nM)
# How it was run: as §1
Sequence,PBM binding z-score [1],PBM binding z-score [2],PBM binding z-score [3],PBM binding z-score [4],PBM binding z-score [5],PBM binding z-score [6],PBM binding z-score [7],PBM binding z-score [8],PBM binding z-score [9],PBM binding z-score [10]
TCTTGTATATCAAAGGTTAAGAAAGCCGAAGCCT,1.57,2.66,1.24,2.13,0.723,3.79,6,6.59,6.78,7.96
CAAACTAGGTCCCCGGAAGGTCAAAGTCCGCATG,2.38,3.13,2.88,2.9,0.475,3.7,2.01,2.86,0.494,1.63
CAAACTAGGTCACGAAAGGTCCAAGTCGAATGAC,4.78,3.96,0.544,2.73,0.334,5.45,8.99,7.44,4.78,7.28
TTACCAAAGTGAAGGTCGTTGATCCCTCTGTAGA,2.06,2.07,-0.0239,1.33,-0.489,1.15,-0.21,0.882,0.58,0.768
TCGAGTAGGTTAGGGGCATTAAGAATGGCGTCGA,0.466,0.479,-0.184,0.739,-0.27,1.34,1.07,2.13,1.32,1.98
ATCAAAAGGTCGACGAGGTGAGTATACACCGTTT,4.64,3.46,0.265,2.86,0.587,4.82,3.29,3.63,1.47,2.53
TGTATTAGTTGAAGGGCAACCGACGAGTCCGTTT,0.551,0.588,0.228,0.491,0.587,0.462,0.102,0.95,0.864,0.871
TCATATAGGTAAATGCTTGGTGAAAGTCCGATCT,0.688,0.994,0.23,0.824,-0.0277,1.12,0.522,2.24,3.68,2.72
CTGGAAAGGTCGTGCTCAGGTGAGTATACCAAAC,5.25,3.35,-0.219,2.7,-0.505,4.7,2.63,3.81,1.04,2.24
ACTATTAGTAGACTTAGGGCAACCGATACGACGC,-0.142,-0.0337,0.0948,-0.377,0.454,-0.25,1.13,0.419,0.331,0.394
AGAATGAGGTTATACGTAGATCAGGGTAGAAAGT,2.27,1.96,0.00674,1.65,0.246,3.21,2.08,2.36,0.669,1.22
TAGCCTAGGTCATATCGGGCCAGTATACGCTATA,4.12,3.82,0.583,2.59,0.744,3.14,1.53,1.61,0.227,0.981
TCTGGTAGATCAGCAGGTTAAGAAAGCTGGCCAA,-0.0813,-0.0843,-0.0573,0.308,-1.12,0.507,-0.637,1.06,1.81,1.12
CGTCCAAGGTCAGCAGGCCAGTGAAAGCGACGTG,4.9,3.41,-0.314,2.31,-0.659,4.69,2.86,3.35,0.155,1.84
CGAACTAGGTCAAGGACAGTCAATCTCCGCACGC,3.39,2.64,0.323,1.57,-0.248,4.76,7.58,6.42,3.9,5.59
ATATGTAGGTTAAGGGTCGTTCAGGTTGGTTCGC,2.74,2.85,1.23,2.85,0.845,6.01,10.9,9.42,10.4,11
ATCTCTAGGCAACAAGTTCAGTGAAAGAGAGGAC,0.0391,0.175,-0.0655,0.139,0.432,0.498,0.668,1.15,0.633,1.09
CTCGAAAGGCCGTGCTCAGGTGAGTATACCAAAC,-0.251,-0.522,-0.406,-0.298,-0.835,-0.342,-0.381,-0.723,-0.648,-0.958
TCATATAGGTAGATGCTAGGTGAAAGTCCGATCT,0.567,0.862,0.165,0.357,-0.423,0.819,0.568,1.87,3.53,2.7
TAGCCTAGGTCATTGGGCCCGTATAGTACGCATC,4.15,3.59,0.962,2.9,0.67,3.84,2.27,2.57,0.517,1.74
CGTCAAAGTTAAACTAAGGTAACGTAAAGCACGC,0.945,1.15,0.57,0.346,0.169,0.868,0.628,0.688,0.0889,0.292
CCTATCAGGCCAGGGTCACTCAAGCATTTCGCTT,2.19,1.74,-0.264,2.23,-0.67,3.33,0.918,1.93,-0.162,0.886
CCTAGCAGGCCAGGCTCACTCAAGCATTTCGCTT,-0.543,-0.545,-0.346,-0.706,-0.617,-0.794,-0.439,-0.638,-1.13,-0.853
ATACCAAGGTGATTGTGAGGTCGTTGATACTAAC,2.01,2.09,1.51,1.81,0.313,1.79,0.442,0.649,0.0726,0.48

# From the supplement of paper PMC6555819
